According to PubChem BioAssay:
Values without a mark were called inactive. How the calls were made is not given here.

Experiment: Pseudomonas biofilm growth suppression – PAO1 strain, BacTiter-Glo luminescence, LB-PBS, primary screen (AID 1144)
Details: P. aeruginosa PAO1 biofilm, 12 h, higher = more signal

Compared with CCN1C(=O)[C@@H]2[C@H]3C(=CC[C@@H]2C1=O)C1(OCCCO1)[C@H]1O[C@H]1[C@H]3O, CCN1C(=O)[C@H]2[C@H]3[C@H](O)[C@H](O)CC(=O)[C@@H]3CC[C@H]2C1=O is lower in z-score: 0.291 for the first, -0.402 for the second.

First: CCOC(=O)[C@H](Cc1ccccc1)NC(=O)CCC1CC(OC(=O)NCCc2ccc(F)cc2)CC2(CCCC(COC(=O)NCCc3ccccc3OC)O2)O1 (stereo partly specified)
Second: CCOC(=O)[C@H](Cc1ccccc1)NC(=O)CCC1CC(OC(=O)NCc2ccc3c(c2)OCO3)CC2(CCCC(COC(=O)NCCC(C)C)O2)O1 (stereo partly specified)
The z-score of the first is higher: 0.248 for the first, -0.749 for the second.

First: CCOC(=O)NN=C1C[C@@H](O)[C@@H](O)[C@@H]2[C@@H]3C(=O)N(c4cccc(Oc5ccccc5)c4)C(=O)[C@@H]3CC[C@H]12
Second: COc1ccc(COC(=O)NN=C2C[C@@H](O)[C@@H](O)[C@@H]3[C@@H]4C(=O)N(Cc5ccccc5)C(=O)[C@@H]4CC[C@H]23)cc1
The z-score of the first is lower: -0.215 for the first, 0.43 for the second.

Going from CCCCC#C[C@@H]1C=C[C@H](Oc2ccc(C(=O)OC)cc2)[C@@H](COC(=O)OCC)O1 to CCCNC(=O)OC[C@H]1O[C@H](CCON=C(C)CCN2CCc3nc(CC)c(CC)cc3C2)C=C[C@@H]1Oc1ccc(OC)cc1, the z-score falls from 0.0612 to -0.546.

Compared with CCC1=NOC(CCC2CC(OC(=O)NCc3cccc4c3OCO4)CC3(CCCC(COC(=O)NCCc4ccccc4OC)O3)O2)C1 (stereo unspecified), CCOC(=O)[C@H](CC(C)C)NC(=O)CCC1CC(OC(=O)NCc2cccc3ccccc23)CC2(CCCC(COC(=O)NCCC(C)C)O2)O1 (stereo partly specified) is lower in z-score: 0.249 for the first, -1.52 for the second.

Compared with CO[C@@H]1COC(=O)CC=C[C@H](C)[C@H](OC)COC(=O)[C@H](C)NC(=O)CC=C[C@H]1C, CO[C@@H]1COC(=O)CC=C[C@@H](C)[C@@H]2C=C[C@H](O)[C@@H](COC(=O)CC=C[C@H]1C)O2 is lower in z-score: 0.938 for the first, 0.177 for the second.

Going from C#CCCCON=C1C[C@@H](O)[C@@H](O)[C@@H]2[C@@H]3C(=O)N(C(C)(C)C)C(=O)[C@@H]3CC[C@H]12 to CC(C)CON=C1C[C@@H](O)[C@@H](O)[C@@H]2[C@@H]3C(=O)N(C[C@@H]4CCCO4)C(=O)[C@@H]3CC[C@@H]12, the z-score falls from 0.189 to -0.184.

Compared with COC(=O)CC=C[C@@H](C)[C@@H](C=NO[C@H](C)c1cn([C@H](CO)Cc2ccccc2)nn1)NS(=O)(=O)c1ccc(C)cc1, COC(=O)CC=C[C@@H](C)[C@@H](C=NOC[C@@H](O)[C@H]1O[C@@H]2OC(C)(C)O[C@@H]2[C@H]1O)NS(=O)(=O)c1ccc(C)cc1 is lower in z-score: 0.92 for the first, 0.603 for the second.

Going from CCO[C@H](c1cc(OC)cc([N+](=O)[O-])c1OC)[C@H](C)C=CCC(=O)OC to COC(=O)CC=C[C@@H](C)[C@H](OCc1cccc(-c2ccccc2)c1)C1CCCCC1, the z-score rises from -0.0286 to 0.125.

Compared with COC(=O)[C@H](C)NC(=O)CCC1CC(OC(=O)NCCc2ccc(F)cc2)CC2(CCCC(COC(=O)NCc3cccc(C(F)(F)F)c3)O2)O1 (stereo partly specified), COC(=O)[C@H](C)NC(=O)CCC1CC(OC(=O)NCc2ccc3c(c2)OCO3)CC2(CCCC(COC(=O)NCc3cccc(C(F)(F)F)c3)O2)O1 (stereo partly specified) is lower in z-score: 0.198 for the first, -0.0589 for the second.

Compared with CCOC(=O)[C@H](CC(C)C)NC(=O)CCC1CC(OC(=O)NCc2ccc3c(c2)OCO3)CC2(CCCC(COC(=O)NCc3cccc(C(F)(F)F)c3)O2)O1 (stereo partly specified), COC(=O)[C@H](C)NC(=O)CCC1CC(OC(=O)NCc2cccc3ccccc23)CC2(CCCC(COC(=O)NCC(c3ccccc3)c3ccccc3)O2)O1 (stereo partly specified) is higher in z-score: -0.67 for the first, -0.155 for the second.

Compared with C[C@@H](c1ccccc1)N1C(=O)[C@H]2[C@H]3[C@H](O)[C@H](O)CC(=NO[C@@H]4O[C@H](CO)[C@@H](O)[C@H](O)[C@H]4O)[C@H]3CC[C@H]2C1=O, C[C@@H](c1ccccc1)N1C(=O)[C@H]2[C@H]3[C@H](O)[C@H](O)CC(=NOCc4ccccc4)[C@H]3CC[C@H]2C1=O is higher in z-score: -0.104 for the first, 0.576 for the second.

First: CCc1cc2c(nc1CC)CCN(CCC(C)=NO[C@H](C)c1cn([C@H](CO)Cc3ccccc3)nn1)C2
Second: Cc1cc2c(nc1C)CCCCN2CC(C)ON=C[C@@H](C)[C@H](OCc1ccccc1)C(C)C (stereo partly specified)
The z-score of the first is lower: -0.374 for the first, 0.207 for the second.

Going from O=C1C[C@@H](O)[C@@H](O)[C@@H]2[C@@H]3C(=O)N(Cc4ccccc4)C(=O)[C@@H]3CC[C@@H]12 to O=C(NN=C1C[C@@H](O)[C@@H](O)[C@@H]2[C@@H]3C(=O)N(Cc4ccccc4)C(=O)[C@@H]3CC[C@@H]12)OCc1ccccc1, the z-score rises from -0.593 to -0.526.

Going from COc1ccc(O[C@H]2C=C[C@@H](c3ccccc3)O[C@@H]2CON=CC[C@@H]2C=C[C@H](OC(C)=O)[C@@H](COC(C)=O)O2)cc1 to C=CC[C@@H]1C=C[C@H](ON=C(C)CCC(=O)OC[C@H]2O[C@H](c3ccccc3)C=C[C@@H]2Oc2ccc(OC)cc2)[C@@H](CO)O1, the z-score falls from -0.705 to -0.743.

Going from Cc1ccc(S(=O)(=O)n2c3ccccc3c3nnc(C(=O)c4ccccc4)nc32)cc1 to COc1ccc(O[C@H]2C=C[C@@H](c3ccccc3)O[C@@H]2CON=C(C)CCC(=O)OC[C@H]2O[C@H](c3ccccc3)C=C[C@@H]2Oc2ccc(OC)cc2)cc1, the z-score rises from -0.673 to 0.107.

Compared with CCCNC(=O)OC[C@H]1O[C@H](CCON=C(C)CCC(=O)OC[C@H]2O[C@H](c3ccccc3)C=C[C@@H]2Oc2ccc(OC)cc2)C=C[C@@H]1Oc1ccc(OC)cc1, CCCNC(=O)OC[C@H]1O[C@H](CCON=Cc2ccc(C(=O)N3[C@H](c4ccc(C)cc4)[C@@H](C)CC[C@H]3C(=O)OC)cc2)C=C[C@@H]1Oc1ccc(OC)cc1 is higher in z-score: -0.665 for the first, 0.0699 for the second.

Going from CCOC(=O)CCN1C(=O)[C@H]2[C@H]3[C@H](O)[C@H](O)CC(=NNC(=O)OCc4ccccc4)[C@@H]3CC[C@H]2C1=O to O=C(NN=C1C[C@@H](O)[C@@H](O)[C@@H]2[C@@H]3C(=O)N(C4CCCCC4)C(=O)[C@@H]3CC[C@H]12)OCc1ccccc1, the z-score falls from -0.143 to -0.19.
